Reference: the supplement of paper PMC4466140

Each binder was assayed against ScBbc1 (assay: SPOT peptide array binding signal intensity (averaged, normalized) (arbitrary units (background-subtracted, floor 0; scale differs between SH3 domains)); higher = stronger binding of the SH3 domain to the peptide).
How it was run: (§1)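 E. coli BL21(DE3) was used to express GST-fused SH3 domains from four yeast species, which were then purified on glutathione Sepharose. These were incubated at 10 μg/ml in TBS-based blocking buffer overnight at 4°C on cellulose membranes carrying synthetic 15-mer peptides, in which cysteines were replaced by serines. Binding signal is the replicate average of normalized, background-subtracted spot intensity, in arbitrary units that differ between domains.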

| Binder | SPOT peptide array binding signal intensity |
| --- | --- |
| GSKSGPPPRPKKPST | 97.8 |

Each binder was assayed against ScBem1-D1 in the same assay as above.
How it was run: as §1

| Binder | SPOT peptide array binding signal intensity |
| --- | --- |
| GSKSGPPPRPKKPST | 15 |

What follows are binders tested against ScBzz1-D1 in the same assay as above.
How it was run: as §1

| Binder | SPOT peptide array binding signal intensity |
| --- | --- |
| GSKSGPPPRPKKPST | 48.5 |

What follows are binders tested against ScBzz1-D2 in the same assay as above.
How it was run: as §1

| Binder | SPOT peptide array binding signal intensity |
| --- | --- |
| GSKSGPPPRPKKPST | 72 |

Each binder was assayed against ScCyk3 in the same assay as above.
How it was run: as §1

| Binder | SPOT peptide array binding signal intensity |
| --- | --- |
| GSKSGPPPRPKKPST | 1 |

Each binder was assayed against ScFus1 in the same assay as above.
How it was run: as §1

| Binder | SPOT peptide array binding signal intensity |
| --- | --- |
| GSKSGPPPRPKKPST | 6.5 |

The binders below were run against ScHof1 in the same assay as above.
How it was run: as §1

| Binder | SPOT peptide array binding signal intensity |
| --- | --- |
| GSKSGPPPRPKKPST | 1.75 |

These binders were tested against ScHse1 in the same assay as above.
How it was run: as §1

| Binder | SPOT peptide array binding signal intensity |
| --- | --- |
| GSKSGPPPRPKKPST | 13 |

The binders below were run against ScLsb1 in the same assay as above.
How it was run: as §1

| Binder | SPOT peptide array binding signal intensity |
| --- | --- |
| GSKSGPPPRPKKPST | 2.5 |

What follows are binders tested against ScLsb2 in the same assay as above.
How it was run: as §1

| Binder | SPOT peptide array binding signal intensity |
| --- | --- |
| GSKSGPPPRPKKPST | 0.5 |

What follows are binders tested against ScLsb3 in the same assay as above.
How it was run: as §1

| Binder | SPOT peptide array binding signal intensity |
| --- | --- |
| GSKSGPPPRPKKPST | 1400 |

What follows are binders tested against ScLsb4 in the same assay as above.
How it was run: as §1

| Binder | SPOT peptide array binding signal intensity |
| --- | --- |
| GSKSGPPPRPKKPST | 5 |

These binders were tested against ScMyo3 in the same assay as above.
How it was run: as §1

| Binder | SPOT peptide array binding signal intensity |
| --- | --- |
| GSKSGPPPRPKKPST | 5.25 |

What follows are binders tested against ScMyo5 in the same assay as above.
How it was run: as §1

| Binder | SPOT peptide array binding signal intensity |
| --- | --- |
| GSKSGPPPRPKKPST | ≤ 0 |

The binders below were run against ScNbp2 in the same assay as above.
How it was run: as §1

| Binder | SPOT peptide array binding signal intensity |
| --- | --- |
| GSKSGPPPRPKKPST | 51 |

These binders were tested against ScPex13 in the same assay as above.
How it was run: as §1

| Binder | SPOT peptide array binding signal intensity |
| --- | --- |
| GSKSGPPPRPKKPST | 133 |

The binders below were run against ScRvs167 in the same assay as above.
How it was run: as §1

| Binder | SPOT peptide array binding signal intensity |
| --- | --- |
| GSKSGPPPRPKKPST | 3.33 |

What follows are binders tested against ScSho1 in the same assay as above.
How it was run: as §1

| Binder | SPOT peptide array binding signal intensity |
| --- | --- |
| GSKSGPPPRPKKPST | 41 |

What follows are binders tested against ScSla1-D1-D2 in the same assay as above.
How it was run: as §1

| Binder | SPOT peptide array binding signal intensity |
| --- | --- |
| GSKSGPPPRPKKPST | 57.5 |

Each binder was assayed against ScSla1-D3 in the same assay as above.
How it was run: as §1

| Binder | SPOT peptide array binding signal intensity |
| --- | --- |
| GSKSGPPPRPKKPST | 28 |

The binders below were run against SpAbp1-D1 in the same assay as above.
How it was run: as §1

| Binder | SPOT peptide array binding signal intensity |
| --- | --- |
| GSKSGPPPRPKKPST | 85 |

These binders were tested against SpBbc1 in the same assay as above.
How it was run: as §1

| Binder | SPOT peptide array binding signal intensity |
| --- | --- |
| GSKSGPPPRPKKPST | 5.5 |

These binders were tested against SpBzz1-D1 in the same assay as above.
How it was run: as §1

| Binder | SPOT peptide array binding signal intensity |
| --- | --- |
| GSKSGPPPRPKKPST | 320 |

What follows are binders tested against SpBzz1-D2 in the same assay as above.
How it was run: as §1

| Binder | SPOT peptide array binding signal intensity |
| --- | --- |
| GSKSGPPPRPKKPST | 2 |

The binders below were run against SpCyk3 in the same assay as above.
How it was run: as §1

| Binder | SPOT peptide array binding signal intensity |
| --- | --- |
| GSKSGPPPRPKKPST | ≤ 0 |

The binders below were run against SpHof1 in the same assay as above.
How it was run: as §1

| Binder | SPOT peptide array binding signal intensity |
| --- | --- |
| GSKSGPPPRPKKPST | 1.5 |

What follows are binders tested against SpHof1-2 in the same assay as above.
How it was run: as §1

| Binder | SPOT peptide array binding signal intensity |
| --- | --- |
| GSKSGPPPRPKKPST | 10.5 |

What follows are binders tested against SpHof1-3 in the same assay as above.
How it was run: as §1

| Binder | SPOT peptide array binding signal intensity |
| --- | --- |
| GSKSGPPPRPKKPST | 25 |

Each binder was assayed against SpHse1 in the same assay as above.
How it was run: as §1

| Binder | SPOT peptide array binding signal intensity |
| --- | --- |
| GSKSGPPPRPKKPST | 16.2 |

The binders below were run against SpLsb1 in the same assay as above.
How it was run: as §1

| Binder | SPOT peptide array binding signal intensity |
| --- | --- |
| GSKSGPPPRPKKPST | 12.5 |

Each binder was assayed against SpLsb4 in the same assay as above.
How it was run: as §1

| Binder | SPOT peptide array binding signal intensity |
| --- | --- |
| GSKSGPPPRPKKPST | 332 |

What follows are binders tested against SpMyo1 in the same assay as above.
How it was run: as §1

| Binder | SPOT peptide array binding signal intensity |
| --- | --- |
| GSKSGPPPRPKKPST | 8 |

Each binder was assayed against SpNbp2 in the same assay as above.
How it was run: as §1

| Binder | SPOT peptide array binding signal intensity |
| --- | --- |
| GSKSGPPPRPKKPST | 5 |

The binders below were run against SpPex13 in the same assay as above.
How it was run: as §1

| Binder | SPOT peptide array binding signal intensity |
| --- | --- |
| GSKSGPPPRPKKPST | 7 |

What follows are binders tested against SpRvs167 in the same assay as above.
How it was run: as §1

| Binder | SPOT peptide array binding signal intensity |
| --- | --- |
| GSKSGPPPRPKKPST | ≤ 0 |

What follows are binders tested against SpSla1-D1-D2 in the same assay as above.
How it was run: as §1

| Binder | SPOT peptide array binding signal intensity |
| --- | --- |
| GSKSGPPPRPKKPST | 5 |

The binders below were run against SpSla1-D3 in the same assay as above.
How it was run: as §1

| Binder | SPOT peptide array binding signal intensity |
| --- | --- |
| GSKSGPPPRPKKPST | 1 |
